Laboratory results published in PubChem BioAssay.

Tests used:
[1] = system: Human papillomavirus type 1a protein E7 (residues 44-93); assay: HPV1a E7 fragment binders on microarrays, primary screen, biochemical, small-molecule microarray, residues 44-93, 635 nm fluorescence (AID 1108); details: small-molecule microarray binding, fluorescence 635 nm; higher = more signal;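 also: E7 fragment applied at 1 µg/mL in TBST for 1 h at 4 C; score combines spot fluorescence with its signal to noise ratio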
[2] = modulators of HCV replicon luciferase signal, primary screen, HCV replication inhibitor project, Huh7 cells, luciferase reporter (AID 1109); details: 48 h, higher = more signal;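 also: huh7 hepatoma cells harbouring a luciferase neomycin HCV replicon reporter; luciferase luminescence as measure of HCV replicon replication; test concentration not given here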
[3] = target: Left-right determination factor 2 (Homo sapiens) (UniProt O00292); assay: LEFTY2 binders on small-molecule microarrays, primary screen, biochemical, small-molecule microarray, 635 nm fluorescence scan (AID 1110); details: LEFTY2 binding, higher = more signal
[4] = target: Calmodulin-1 (Homo sapiens) (UniProt P0DP23); assay: CALM1 binders on microarrays, EGTA buffer, profiling panel, biochemical, small-molecule microarray, Cy5-labelled CALM1 (AID 1111); details: Cy5-CALM1 binding fluorescence, higher = more signal;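 also: labelled calmodulin applied in Tris saline Tween buffer holding calcium plus EGTA and DTT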
[5] = target: Calmodulin-1 (Homo sapiens) (UniProt P0DP23); assay: calcium-bound CALM1 binders on microarrays, profiling panel, artefact control for SMM control-protein annotation, biochemical, small-molecule microarray, Cy5-labelled CALM1, plus calcium (AID 1112); details: Cy5-CALM1 binding fluorescence, higher = more signal;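 also: score merges spot fluorescence with signal to noise from triplicate slides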
[6] = small-molecule microarray binders of probe aWnt5a, primary screen, biochemical, biotinylated probe, 635/667 nm fluorescence (AID 1113); details: higher = more signal;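 also: score merges 667 nm fluorescence intensity with signal-to-noise per printed feature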
[7] = small-molecule microarray binders of probe aShh, primary screen, biochemical, biotinylated probe, 635/667 nm fluorescence (AID 1114); details: higher = more signal;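 also: probe is biotin-labelled aShh protein from a stem cell growth factor screen; measures binding of labelled protein to compounds printed on the slide; score merges feature fluorescence at 667 nm with signal-to-noise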
[8] = small-molecule microarray binders of probe aNog, primary screen, biochemical, biotinylated probe, 635/667 nm fluorescence (AID 1115); details: higher = more signal;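 also: probe is biotinylated aNog protein used at 0.15 µg/mL for 1 h at 4 C; z-score combines 667 nm fluorescence of each spot with its signal to noise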
[9] = target: Torsin-1A-interacting protein 1 (Homo sapiens) (UniProt Q5JTV8); assay: LAP1 binders from COS7 cell lysate, primary screen, small-molecule microarray, 635/667 nm fluorescence (AID 1116); details: COS7-hLAP1 lysate binding, 635 nm fluorescence, higher = more signal
[10] = target: Alpha-bungarotoxin (Bungarus multicinctus) (UniProt P60615); assay: alpha-bungarotoxin binders on microarray, profiling panel, artefact control for SMM control protein annotation, biochemical, small-molecule microarray, Alexa647 label, 635/667 nm fluorescence (AID 1117); details: alpha-BTX-A647 binding fluorescence, higher = more signal
Chain of Alpha-bungarotoxin (Bungarus multicinctus) (P60615 whole entry, looked up): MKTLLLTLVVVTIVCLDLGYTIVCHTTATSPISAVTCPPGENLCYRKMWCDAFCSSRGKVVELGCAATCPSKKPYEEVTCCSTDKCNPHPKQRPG

Chain of Torsin-1A-interacting protein 1 (Homo sapiens) (Q5JTV8 whole entry, looked up): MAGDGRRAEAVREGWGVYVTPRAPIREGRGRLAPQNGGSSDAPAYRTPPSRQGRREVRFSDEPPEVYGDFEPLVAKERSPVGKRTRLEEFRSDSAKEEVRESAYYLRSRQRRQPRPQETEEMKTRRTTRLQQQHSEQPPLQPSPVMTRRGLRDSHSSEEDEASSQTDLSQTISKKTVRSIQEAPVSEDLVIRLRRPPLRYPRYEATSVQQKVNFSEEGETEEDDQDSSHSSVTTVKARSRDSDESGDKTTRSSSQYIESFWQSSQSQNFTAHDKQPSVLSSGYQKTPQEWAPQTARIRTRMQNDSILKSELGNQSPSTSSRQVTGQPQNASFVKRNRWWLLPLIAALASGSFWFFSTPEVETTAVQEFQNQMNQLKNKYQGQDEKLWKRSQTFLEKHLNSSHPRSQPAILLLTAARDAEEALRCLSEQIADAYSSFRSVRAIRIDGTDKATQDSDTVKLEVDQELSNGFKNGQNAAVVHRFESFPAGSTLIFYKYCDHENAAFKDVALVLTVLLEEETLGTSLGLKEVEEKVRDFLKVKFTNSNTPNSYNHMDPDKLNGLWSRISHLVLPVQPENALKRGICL
Chain of Left-right determination factor 2 (Homo sapiens) (O00292 whole entry, looked up): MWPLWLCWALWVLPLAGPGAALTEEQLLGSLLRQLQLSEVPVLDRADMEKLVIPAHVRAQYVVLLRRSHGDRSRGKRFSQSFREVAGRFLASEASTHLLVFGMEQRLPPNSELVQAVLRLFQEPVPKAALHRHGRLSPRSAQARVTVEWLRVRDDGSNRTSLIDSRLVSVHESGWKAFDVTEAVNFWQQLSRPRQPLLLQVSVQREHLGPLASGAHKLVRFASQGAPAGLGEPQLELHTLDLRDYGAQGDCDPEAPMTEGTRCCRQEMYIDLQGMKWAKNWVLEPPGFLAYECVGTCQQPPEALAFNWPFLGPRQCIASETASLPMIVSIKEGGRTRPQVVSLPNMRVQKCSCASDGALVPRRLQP

SMILES | composite z-score [1] | z-score [2] | composite z-score [3] | composite z-score [4] | composite z-score [5] | composite z-score [6] | composite z-score [7] | composite z-score [8] | composite z-score [9] | composite z-score [10]
CCOC(=O)NN=C1C[C@@H](O)[C@@H](O)[C@@H]2[C@@H]3C(=O)N(Cc4ccc5c(c4)OCO5)C(=O)[C@@H]3CC[C@H]12 | 0.581 | 0.603 | -0.0985 | -0.569 | -0.0188 | -0.129 | -0.206 | -0.177 | 1.05 | 0.543
CO[C@H]1COC(=O)CCC[C@@H](C)[C@H](OC)COC(=O)[C@@H]2CCCN2C(=O)CC=C[C@@H]1C | -1.68 | -2.06 | 1.18 | -0.984 | -1.72 | -0.236 | -0.0533 | -0.0553 | 1.09 | 0.199
C#CCCCON=C1[C@H]2CCn3c(=O)n(C)c(=O)n3[C@H]2[C@H](O)[C@@H]2O[C@H]12 | 0.371 | 0.818 | 0.503 | -0.266 | -0.792 | -0.0486 | 0.0723 | 0.0762 | 0.35 | 0.0727
CCOC(=O)[C@H](CC(C)C)NC(=O)CCC1CC(OC(=O)NCc2cccc3ccccc23)CC2(CCCC(COC(=O)NCCOc3ccccc3)O2)O1 (stereo not given in full) | 1.32 | -0.687 | 0.518 | 0.721 | -0.143 | 0.0162 | -0.253 | -0.311 | 0.556 | 0.266
C#CCCCON=C1[C@H]2CCn3c(=O)n(-c4ccccc4)c(=O)n3[C@H]2[C@H](O)[C@@H]2O[C@H]12 | 0.438 | -2.97 | 0.602 | -0.312 | -0.273 | -0.0792 | -0.0146 | -0.17 | -0.131 | 0.515
CO[C@H]1COC(=O)CC=C[C@H](C)[C@@H](OC)COC(=O)[C@H](C)COC(=O)CC=C[C@@H]1C | -0.61 | 0.507 | 1.33 | -0.774 | -1.62 | -0.154 | -0.439 | -0.303 | -0.396 | -0.876
CCOC(=O)NN=C1C[C@@H](O)[C@@H](O)[C@@H]2[C@@H]3C(=O)N(c4cccc(Oc5ccccc5)c4)C(=O)[C@@H]3CC[C@H]12 | 0.731 | 0.011 | 0.404 | 0.141 | -0.141 | -0.205 | -0.388 | -0.304 | 0.129 | 0.675
CC(CCN1CCc2nc(-c3ccccc3)c(-c3ccccc3)cc2C1)=NOC[C@@H](O)COCc1ccco1 | 0.58 | -1.11 | 0.718 | -0.216 | -0.625 | -0.0346 | 0.0048 | -0.0524 | 0.323 | 0.365
COC(=O)CC=C[C@@H](C)[C@@H](C=NO[C@@H](C)c1cn([C@H](CO)Cc2ccccc2)nn1)NS(=O)(=O)c1ccc(C)cc1 | -0.0476 | -0.858 | 0.739 | -0.598 | -0.531 | 0.0077 | -0.0977 | 0.143 | 0.258 | -0.331
CC(C)=CCCC(C)=CCON=C1C[C@@H](O)[C@@H](O)[C@@H]2[C@@H]3C(=O)N(Cc4ccccc4)C(=O)[C@@H]3CC[C@H]12 | 0.759 | -2.74 | 0.985 | 0.0703 | -0.985 | -0.164 | -0.2 | -0.0223 | 0.577 | 0.121
CCOC(=O)[C@H](Cc1ccccc1)NC(=O)CCC1CC(OC(=O)NCCc2ccc(F)cc2)CC2(CCCC(COC(=O)NCCOC)O2)O1 (stereo not given in full) | 1.4 | 0.686 | 0.529 | 0.276 | -0.109 | -0.116 | 0.131 | 0.0853 | 0.979 | 0.574
COc1cccc([C@H]2Oc3ccc(OC)cc3C(=NO[C@H](C)c3cn([C@H](CO)Cc4ccccc4)nn3)[C@@H]2O)c1 | -0.995 | -1.74 | 0.323 | -1.57 | -0.45 | -0.175 | -0.229 | -0.141 | 0.169 | -0.689
